# A selection: hits, their analogues and other compounds. The true share with any hit is near 18%.
# HepG2 viability = HepG2 cytotoxicity, counter-screen for TGF-b inhibitors; HepG2 CAGA-GFP viability, ATP luminescence, 18 h; Potency, µM (highest dose often 46.1 µM), inactives show at the highest dose activity change, negative = cytotoxicity, actives largely listed as cytotoxic; 410,000 compounds, 0.76% hits; further: potency means the concentration at half of the fitted maximal effect
#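 CellTiter-Glo luminescence gave cytotoxicity after 18 hours at 37 degrees C. The cells were HepG2 CAGA-GFP in 1% FBS DMEM, stimulated with 500 pg/mL TGF-beta after compound addition. %Activity was normalised to no-cell wells (complete cell-killing) and DMSO (no toxicity), and curves were fitted and classified.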
# TDP1 block = blocks human tyrosyl-DNA phosphodiesterase 1 | 350,000 compounds, 0.28% hits | recombinant TDP1, AlphaScreen DNA substrate cleavage | Potency, µM (series often up to 130 µM), for the others: at the highest dose activity change, negative = inhibition, usual class: inhibitors | AID 485290; further: potency means the concentration at half of the fitted maximal effect; on the % scale 0 is the no-effect control and ±100 the full control effect; nearly all actives have a fitted effect of over 40% in size
# Target sequence (Q9NUW8 whole entry, looked up): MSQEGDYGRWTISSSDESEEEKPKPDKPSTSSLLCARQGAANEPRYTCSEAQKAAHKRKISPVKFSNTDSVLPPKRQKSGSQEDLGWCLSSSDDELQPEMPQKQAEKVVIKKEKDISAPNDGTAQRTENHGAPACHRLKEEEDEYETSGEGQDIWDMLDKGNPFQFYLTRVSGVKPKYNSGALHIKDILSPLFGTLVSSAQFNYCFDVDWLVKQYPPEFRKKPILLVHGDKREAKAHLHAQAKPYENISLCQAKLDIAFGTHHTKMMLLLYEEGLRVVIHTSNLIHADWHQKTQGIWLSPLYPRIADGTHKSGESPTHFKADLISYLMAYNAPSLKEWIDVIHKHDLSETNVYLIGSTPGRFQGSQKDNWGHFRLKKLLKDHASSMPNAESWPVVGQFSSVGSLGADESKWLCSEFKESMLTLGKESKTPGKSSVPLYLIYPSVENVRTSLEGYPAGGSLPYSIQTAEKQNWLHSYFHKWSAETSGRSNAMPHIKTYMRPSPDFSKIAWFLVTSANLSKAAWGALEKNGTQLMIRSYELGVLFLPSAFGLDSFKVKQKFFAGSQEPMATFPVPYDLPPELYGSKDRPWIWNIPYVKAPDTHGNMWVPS
#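 Tdp1 1 nM final; 15 min RT w/ cpd; substrate 15 nM, 5 min; beads 10 ug/ml, 10 min; AlphaScreen read. Neg ctrl: no enzyme.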
# TDP1 cell noCPT = qHTS for Inhibitors of human tyrosyl-DNA phosphodiesterase 1 (TDP1): qHTS in cells in absence of CPT | Potency, µM (top dose mostly 46.2 µM), without a hit: at the top dose activity change, negative = growth inhibition, hits mostly inhibitors | AID 686978, 2013 | DT40 Tdp1-/- hTDP1 cells, no CPT, ATP luminescence, 48 h | 420,000 compounds, 15% hits; further: potency means the concentration at half of the fitted maximal effect; on the % scale 0 is the no-effect control and ±100 the full control effect; nearly all actives have a fitted effect of over 55% in size
#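 Luminescent ATP content (CellTiter-Glo) served as the growth readout. Knockout chicken DT40 cells expressing human TDP1 were exposed to compounds without camptothecin for a minimum 48 hr at 37 °C.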
# TDP1 cell CPT = DT40-hTDP1 cell growth loss with CPT; chicken DT40 Tdp1-/-;hTDP1 cells + 20 nM CPT, ATP luminescence, 48 h; 420,000 compounds, 12% hits; Potency, µM (highest dose often 46.2 µM), for the others: top-dose activity change, negative = growth inhibition, hits mostly inhibitors; further: potency means the concentration at half of the fitted maximal effect; on the % scale 0 is the no-effect control and ±100 the full control effect; nearly all actives have a fitted effect of over 55% in size
#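 Cell growth measured by CellTiter-Glo luminescence after a minimum 48 h, 37 C compound exposure with 20 nM CPT in Tdp1-knockout DT40 cells stably expressing hTDP1, seeded 400/well; qHTS titration format.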
# IL1B secr inh = blocks inflammasome-driven IL-1 beta release | activity change, % at 57.5 µM | 360,000 compounds, 4.7% hits | THP-1 LPS/ATP IL-1B secretion, AlphaLISA, 16 h; hits give low values; in the data active means activity change below about -50%; inconclusive means mostly about -30% to -49%; further: on the % scale 0 is the no-effect control and ±100 the full control effect
#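 THP-1 cells pretreated 1 hr with compounds (up to 57.5 uM final), then stimulated with LPS (250 ng/mL final) plus ATP (1.25 mM final); secreted IL-1B measured by AlphaLISA after 16 hr, decreased signal indicating inhibition.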
# TGFb inhibitor = blocks TGF-b signaling; HepG2 CAGA-GFP TGF-b/SMAD3 reporter, GFP fluorescence, 18 h; TGF-beta stimulated, 500 pg/mL final; AID 588855; 410,000 compounds, 1.2% hits; Potency, µM (titrated, usually from 46.1 µM), for inactives: at the highest dose activity, negative = inhibition, actives largely listed as inhibitors; further: potency means the concentration at half of the fitted maximal effect; on the % scale 0 is the no-effect control and ±100 the full control effect; nearly all actives have a fitted effect of over 65% in size
#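 Cell-based qHTS in HEPG2 carrying a CAGA-GFP Smad reporter; compounds added before 500 pg/mL final TGF-beta, 18 h incubation at 37 degrees C, GFP fluorescence quantified per cell by imaging cytometry.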
# Starred values were filed as active, the others as inactive; i = inactive; u = inconclusive; x = no result given; [ ] = another dose, or the depositor's remark. Unless noted, the call rests on the fitted dose curve; in most records, active means well fitted curve in the direction sought with a large enough effect; inconclusive means small, poorly fitted or top-dose-only effect, or another doubt; inactive means no such curve, though single readings can be large; an effect the other way counts as inactive or inconclusive.
SMILES,HepG2 viability,TDP1 block,TDP1 cell noCPT,TDP1 cell CPT,IL1B secr inh,TGFb inhibitor
CCCCC1(O)CC(C(F)(F)F)=NN1C(=O)COc1ccccc1 (configuration not stated),-35%,0%,u,u,14,-22%
O=c1c(Cc2ccc(F)cc2)c(O)ccn1Cc1cccc(Cl)c1,-6%,1%,16µM*,u,0,-16%
CN(C)CCCNC(=O)/C(=C\c1ccc(-c2ccc(Br)cc2)o1)NC(=O)c1ccccc1,11µM*,8%,12µM*,3.7µM*,u,u
CCCCN(C(=O)c1ccc(N2CCCC2=O)cc1)c1c(N)n(CCCC)c(=O)[nH]c1=O,-1%,x,-15%,2%,-2,-2%
COCCNc1c(-c2ccc(OC)cc2)nc2ccc(Cl)cn12,-17%,3%,u,u,u,-8%
O=C(CSc1nc(-c2cccs2)cc(C(F)(F)F)n1)Nc1cc(OCC(F)(F)C(F)F)cc([N+](=O)[O-])c1,-49%,-5%,12µM*,8.2µM*,5,u
C/C(=N/NC(=O)CNC(=O)c1ccccn1)c1ccccc1,3%,3%,9%,5%,1,-8%
Cc1nc(Nc2ncc(C(=O)Nc3c(C)cccc3Cl)s2)cc(N2CCN(CCO)CC2)n1,-70%,x,2.4µM*,2.1µM*,x,1.3µM*
CCCn1c(=O)c(C(=O)NCCCc2ccccc2)c(O)c2ccccc21,2%,-13%,u,u,0,u
CCOc1ncccc1C(=O)N1CCN(S(=O)(=O)c2ccc3c(c2)OCCO3)CC1,-17%,1%[56.1 µM],u,1%,2,-3%
S=C(NCCc1ccc(Cl)cc1)NC1CCCCC1,-53%,0%,u,u,-94*,u
CC(C)Oc1ccc(F)cc1-c1cc(C(=O)NCc2cc(C(F)(F)F)cc(C(F)(F)F)c2)[nH]n1,-34%,x,21µM*,18µM*,u,11µM*
COc1cc2cc(C(c3nnnn3C(C)(C)C)N3CCc4ccccc43)c(=O)[nH]c2cc1OC (configuration not stated),-13%,8%,21µM*,-35%,-13,-17%
CC(C)C(=O)Nc1c2c(nn1-c1ccc(F)cc1)CS(=O)(=O)C2,-4%,x,-2%,-3%,19,0%
COc1cccc(CNC(=O)Cn2c(=O)oc3cc(S(=O)(=O)N4CCC(C)CC4)ccc32)c1,-12%,4%,5.2µM*,7.3µM*,x,u
CCCCNC(=O)Cn1cnc2c(cnn2-c2ccc(C)c(C)c2)c1=O,14%,-1%,-11%,-5%,9,5%
COc1ccccc1NS(=O)(=O)c1ccc(NN=C2CCCC2)c([N+](=O)[O-])c1,-2%,11%,16µM*,18µM*,-7,u
CCOC(=O)[C@]12CCCC=C1N(CCC1=CCCCC1)C(=O)[C@H](CC(=O)NCc1cccs1)C2,x,x,21µM*,u,-3,x
O=C(O)c1cc(S(=O)(=O)N2CCN(S(=O)(=O)c3ccc4ccccc4c3)CC2)ccc1Br,7%,35µM*,15%,-4%,42,-1%
O=C(NC1CCCCCC1)C1CCN(C(=O)N2CCOc3ccc(Cl)cc32)CC1,-20%,8%,u,26µM*,x,-28%
CC12CC3CC(C)(C1)CC(C(=O)NCc1cccnc1)(C3)C2,-30%,x,-9%,-33%,-5,11%
Cc1cc(C)c(N2CCN(S(=O)(=O)N3CCCCCC3)CC2)c(C)c1,-42%,-2%,18µM*,u,-2,u
Cc1cc(C)n(-c2ccc(C(=O)Nc3ccc(C)c(S(=O)(=O)N4CCOCC4)c3)cc2)n1,-14%,0%,16µM*,u,-88*,u
CCOC(=O)N1CCC(N2C(=O)c3ccc(C(=O)NCCOC)cc3C2=O)CC1,4%,x,0%,-2%,23,-2%
Cc1cc(OCC(=O)Nc2sc3c(c2C(N)=O)CCCC3)ccc1C(C)C,0%,1%[12.3 µM],-19%,0%,x,0%
SMILES,HepG2 viability,TDP1 block,TDP1 cell noCPT,TDP1 cell CPT,IL1B secr inh,TGFb inhibitor
CCCNC(=O)c1ccc2c(c1)N=C(CCC)c1ccccc1S2,-28%,0%,0.73µM*,1.2µM*,x,8.9µM*
COC(=O)c1[nH]c2cc(OC)c(OC)cc2c1NC(=O)CN1CCN(Cc2ccccc2)CC1,x,4%,x,x,x,x
O=[N+]([O-])c1cc2c(c([N+](=O)[O-])c1)Nc1ccccc1O2,-27%,x,7.3µM*,12µM*,u,u
O=C(NCC1CCN(Cc2cccc(Cl)c2)CC1)C1CCCN(c2ncnc3c2nc2n3CCCCC2)C1 (configuration not stated),-36%,2%,u,26µM*,u,u
COc1cccc2cc(-c3cn4cccc(C)c4n3)c(=O)oc12,-5%,x,u,-28%,-1,u
O=C(NCCc1nc2ccccc2n1Cc1ccccc1F)c1ccc(F)cc1,-8%,-12%,u,u,x,0%
CCOC(=O)c1cc(-c2ccccc2)sc1NC(=O)COC(=O)c1cccc(S(N)(=O)=O)c1,-104%,5%,10µM*,u,-11,u
Cc1cccc(NC(=O)c2sc3nc(C)nc(N4CCOCC4)c3c2C)c1,1%,x,u,-29%,u,6%
C[C@H](O/N=C1/[C@H]2O[C@@H]2[C@@H](O)[C@H]2[C@H]1CCn1c(=O)n(-c3ccccc3)c(=O)n12)c1cn([C@H]2COC[C@H]2O)nn1,x,4%[21 µM],x,x,x,x
CN1/C(=C\C=[N+](C)c2ccccc2)C(C)(C)c2ccccc21,-35%,4%,1.3µM*,1.2µM*,-95*,-27%
CCOc1ccc(N(CC(=O)Nc2cccc(OC)c2)S(=O)(=O)c2c(C)noc2C)cc1,-4%,1%,18µM*,13µM*,17,-13%
COC(=O)c1ccccc1NC(=O)CNc1ccc(F)c(S(=O)(=O)N2CCOCC2)c1,-7%,-2%,-21%,-20%,-1,-8%
CC(C)/C=C/CN1CCN(CCCc2ccccc2)C(CCO)C1 (configuration not stated),-22%,x,u,u,-9,6%
CCc1ccc(NC(=O)CSc2ccc(-c3sc(-c4ccccc4)nc3C)nn2)cc1,3%,-5%,12µM*,u,x,22%
Cc1onc(-c2c(F)cccc2Cl)c1C(=O)Nc1sc2c(c1C#N)CCC(C(C)(C)C)C2 (configuration not stated),-36%,-2%[56.1 µM],16µM*,u,u,-21%
C[C@H]1CCCCO[C@H](CN(C)Cc2ccncc2)[C@@H](C)CN([C@@H](C)CO)C(=O)c2cc(NS(=O)(=O)c3ccccc3)ccc2O1,-1%,x,u,4%,-12,-11%

# Compound activity (PubChem BioAssay)
